Test results as given in PubChem BioAssay (NCATS).
Inconclusive results are not listed. A call without a number means that no potency is given here. Calls of active or inactive are those of the source. Unless noted, the call rests on the fitted dose curve; in most records, active means well fitted curve in the direction sought with a large enough effect; inconclusive means small, poorly fitted or top-dose-only effect, or another doubt; inactive means no such curve, though single readings can be large; an effect the other way counts as inactive or inconclusive.

Tested on: not listed separately
Experiment: qHTS Assay for Modulators of Human Peripheral Myelin Protein 22 (PMP22) Expression/Activity (AID 1967; active means well fitted curve in the direction sought with a large enough effect in the signal ratio; the % refers to the signal ratio)
Details: Cell-based PMP22 reporter, dual-color luciferase ratio, 0% = compound-free control cells, mouse Pmp22 promoter in mouse Schwann cells; series mostly up to 115 µM
Method in brief: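 Engineered MSC80 cells, Pmp22-promoter green and EF-alpha red luciferase reporters; 24h compound treatment at 37 °C. Concentration-response fits on green, red and ratio signals, each overlap-corrected, with %Activity normalized to untreated wells.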

Question: For CC(N)=NCc1cccc(CN)c1, which outcome is on record?
Answer: inactive

Question: For O=C(O)c1cc(=O)c2ccc(Cl)cc2[nH]1, which outcome is on record?
Answer: inactive

Question: Which outcome does the source give for CN(C)CCCCSC(=N)N here?
Answer: inactive

Question: Which outcome does the source give for NC(CCC(=O)NCS(=O)(=O)O)C(=O)O (configuration not stated) here?
Answer: inactive

Target: Ferritin light chain (Equus caballus) (UniProt P02791)
Experiment: qHTS Validation Assay for Identification of Novel General Anesthetics (AID 2323)
Details: horse apoferritin, anesthetic-site fluorescent probe displacement; series mostly up to 76.9 µM
Method in brief: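 Normalized fluorescence response, scaled between free 1-AMA and 1-AMA/apoferritin complex, fitted to a four-parameter Hill equation for concentration-effect values. Binding mix: 10 uM horse-spleen apoferritin, 50% saturated 1-AMA in PBS; read 380/535 nm after 10 min.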

Ferritin light chain (Equus caballus), sequence (P02791 2-175 limits assumed): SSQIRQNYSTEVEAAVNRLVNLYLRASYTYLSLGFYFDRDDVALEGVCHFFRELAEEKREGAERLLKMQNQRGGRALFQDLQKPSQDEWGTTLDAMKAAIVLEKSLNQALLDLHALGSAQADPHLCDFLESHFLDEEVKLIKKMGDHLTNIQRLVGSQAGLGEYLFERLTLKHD

Question: For O=C(O)c1cc(=O)c2ccc(Cl)cc2[nH]1, which outcome is on record?
Answer: inactive

Question: With CN(C)CCCCSC(=N)N as the compound, how does the outcome read?
Answer: inactive

Question: With Cn1cnc2c(NC3CCCC3)ncnc21 as the compound, how does the outcome read?
Answer: inactive

Question: For NC(CCC(=O)NCS(=O)(=O)O)C(=O)O (configuration not stated), which outcome is on record?
Answer: inactive

Question: With O=C(OCCN1CCCCC1)c1c[nH]c2ccccc12 as the compound, how does the outcome read?
Answer: inactive

Target: ATP-dependent DNA helicase Q1 (Homo sapiens) (UniProt P46063)
Experiment: qHTS Validation Assay for Inhibitors of RecQ-Like Dna Helicase 1 (RECQ1) (AID 2353)
Details: recombinant RECQ1 helicase DNA unwinding assay; series mostly up to 25.6 µM
Method in brief: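 50 nM RECQ1T1 preincubated 15 min with compound in Tris pH 8.0 buffer with MgCl2, DTT, Tween-20 and 2.5 ug/ml poly(dI-dC); started with 200 nM TAMRA/BHQ-2 forked duplex and 2 mM ATP. Unwinding read as fluorescence (525/598 nm), two reads 2 h apart.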

ATP-dependent DNA helicase Q1 (Homo sapiens), sequence (P46063 whole entry, looked up): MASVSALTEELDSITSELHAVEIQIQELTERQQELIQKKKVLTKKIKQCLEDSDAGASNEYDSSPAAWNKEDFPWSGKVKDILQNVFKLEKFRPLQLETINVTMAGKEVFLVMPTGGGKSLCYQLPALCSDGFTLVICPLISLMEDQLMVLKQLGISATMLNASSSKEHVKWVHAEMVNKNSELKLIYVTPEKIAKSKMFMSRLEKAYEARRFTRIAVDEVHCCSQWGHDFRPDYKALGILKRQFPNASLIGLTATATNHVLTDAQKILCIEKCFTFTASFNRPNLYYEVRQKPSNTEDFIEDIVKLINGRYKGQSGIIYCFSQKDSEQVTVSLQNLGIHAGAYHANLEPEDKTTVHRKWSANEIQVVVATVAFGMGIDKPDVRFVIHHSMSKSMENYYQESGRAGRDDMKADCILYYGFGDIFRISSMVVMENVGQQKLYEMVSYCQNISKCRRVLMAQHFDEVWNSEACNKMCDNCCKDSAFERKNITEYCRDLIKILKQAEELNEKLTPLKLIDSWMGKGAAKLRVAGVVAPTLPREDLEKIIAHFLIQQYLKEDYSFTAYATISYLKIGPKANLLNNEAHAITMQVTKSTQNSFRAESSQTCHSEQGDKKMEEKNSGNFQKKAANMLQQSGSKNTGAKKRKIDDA

Question: For CC(N)=NCc1cccc(CN)c1, which Potency is on record?
Answer: inactive

Question: For O=C(O)c1cc(=O)c2ccc(Cl)cc2[nH]1, which Potency is on record?
Answer: inactive

Question: For NCCCCCCNS(=O)(=O)c1cccc2c(Cl)cccc12, which Potency is on record?
Answer: inactive

Question: Which Potency does the source give for CCCn1c(=O)c2[nH]c(-c3ccc(OCC(=O)Nc4ccc(C#N)cc4)cc3)nc2n(CCC)c1=O here?
Answer: inactive

Question: With CN(C)CCCCSC(=N)N as the compound, how does the Potency read?
Answer: inactive

Question: With Cn1cnc2c(NC3CCCC3)ncnc21 as the compound, how does the Potency read?
Answer: inactive

Question: For NC(CCC(=O)NCS(=O)(=O)O)C(=O)O (configuration not stated), which Potency is on record?
Answer: inactive

Question: Which Potency does the source give for O=C(OCCN1CCCCC1)c1c[nH]c2ccccc12 here?
Answer: inactive

Target: RecQ-like DNA helicase BLM (Homo sapiens) (UniProt P54132)
Experiment: qHTS Validation Assay for Inhibitors of Bloom's syndrome helicase (BLM) (AID 2364)
Details: BLM helicase DNA unwinding, fluorescence, in vitro; series mostly up to 57.1 µM
Method in brief: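 BLM 50 nM in 25 mM Tris-HCl pH 8.0, 5 mM NaCl, 2 mM MgCl2, 1 mM DTT, 0.01% Tween-20, 2.5 ug/ml poly(dI-dC); 15 min cpd preinc, RT. Start: 200 nM forked DNA + 2 mM ATP (final). TAMRA read, 2 reads 2 h apart.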

RecQ-like DNA helicase BLM (Homo sapiens), sequence (P54132 whole entry, looked up): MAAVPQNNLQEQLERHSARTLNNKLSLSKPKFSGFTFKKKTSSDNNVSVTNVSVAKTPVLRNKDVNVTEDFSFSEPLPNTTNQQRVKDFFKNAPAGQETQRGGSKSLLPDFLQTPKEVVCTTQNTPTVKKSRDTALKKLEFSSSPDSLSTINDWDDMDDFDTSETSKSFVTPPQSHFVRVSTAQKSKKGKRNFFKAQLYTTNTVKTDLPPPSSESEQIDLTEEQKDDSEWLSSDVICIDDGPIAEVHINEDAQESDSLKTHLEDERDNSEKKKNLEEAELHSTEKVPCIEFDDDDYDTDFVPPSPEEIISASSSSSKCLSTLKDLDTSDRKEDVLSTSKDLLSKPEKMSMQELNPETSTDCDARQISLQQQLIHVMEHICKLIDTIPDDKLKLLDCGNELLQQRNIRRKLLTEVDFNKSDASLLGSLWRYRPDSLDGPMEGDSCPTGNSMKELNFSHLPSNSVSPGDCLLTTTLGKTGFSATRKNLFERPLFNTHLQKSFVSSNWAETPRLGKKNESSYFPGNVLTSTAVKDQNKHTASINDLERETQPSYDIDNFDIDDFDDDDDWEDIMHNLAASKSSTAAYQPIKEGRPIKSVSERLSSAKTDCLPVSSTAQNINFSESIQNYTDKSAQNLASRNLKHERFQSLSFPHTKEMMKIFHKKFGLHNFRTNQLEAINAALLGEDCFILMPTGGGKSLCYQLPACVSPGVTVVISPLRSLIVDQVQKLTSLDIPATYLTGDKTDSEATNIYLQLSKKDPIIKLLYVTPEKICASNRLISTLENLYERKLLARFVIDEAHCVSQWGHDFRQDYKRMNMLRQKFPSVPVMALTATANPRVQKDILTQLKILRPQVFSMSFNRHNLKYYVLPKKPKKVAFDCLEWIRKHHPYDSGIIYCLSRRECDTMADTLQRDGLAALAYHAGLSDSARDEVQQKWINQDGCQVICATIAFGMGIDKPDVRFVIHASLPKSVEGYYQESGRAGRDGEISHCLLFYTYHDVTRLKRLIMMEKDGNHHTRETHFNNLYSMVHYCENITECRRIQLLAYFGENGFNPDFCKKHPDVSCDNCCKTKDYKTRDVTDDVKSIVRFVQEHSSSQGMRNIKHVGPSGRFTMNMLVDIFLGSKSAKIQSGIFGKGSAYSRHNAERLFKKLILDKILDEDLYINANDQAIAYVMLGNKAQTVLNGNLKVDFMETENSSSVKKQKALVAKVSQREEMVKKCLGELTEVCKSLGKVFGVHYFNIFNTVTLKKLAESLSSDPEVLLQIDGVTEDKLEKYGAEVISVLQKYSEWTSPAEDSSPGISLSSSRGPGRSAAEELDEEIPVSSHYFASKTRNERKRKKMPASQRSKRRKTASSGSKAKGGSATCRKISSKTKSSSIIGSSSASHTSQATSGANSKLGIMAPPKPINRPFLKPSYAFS

Question: With CC(N)=NCc1cccc(CN)c1 as the compound, how does the Potency read?
Answer: inactive

Question: Which Potency does the source give for NCCCCCCNS(=O)(=O)c1cccc2c(Cl)cccc12 here?
Answer: inactive

Question: For CN(C)CCCCSC(=N)N, which Potency is on record?
Answer: inactive

Question: With Cn1cnc2c(NC3CCCC3)ncnc21 as the compound, how does the Potency read?
Answer: inactive

Question: With NC(CCC(=O)NCS(=O)(=O)O)C(=O)O (configuration not stated) as the compound, how does the Potency read?
Answer: inactive

Question: For O=C(OCCN1CCCCC1)c1c[nH]c2ccccc12, which Potency is on record?
Answer: inactive

Tested on: not listed separately
Experiment: Validation screen for small molecules that induce DNA re-replication in MCF 10A normal breast cells (AID 463097); further: nearly all actives have a fitted effect of over 60% in size
Details: MCF 10A cells, DNA re-replication phenotype imaging; series mostly up to 46.1 µM
Method in brief: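 Following 48 hr compound incubation (37 C, 5% CO2), MCF 10A cells receive Hoechst for 40 min at 37 C. Nuclei are then scanned (excitation 405 nm, emission 500-530 nm) for total fluorescence intensity.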

Question: With CC(N)=NCc1cccc(CN)c1 as the compound, how does the Potency read?
Answer: inactive

Question: With O=C(O)c1cc(=O)c2ccc(Cl)cc2[nH]1 as the compound, how does the Potency read?
Answer: inactive

Question: With CCCn1c(=O)c2[nH]c(-c3ccc(OCC(=O)Nc4ccc(C#N)cc4)cc3)nc2n(CCC)c1=O as the compound, how does the Potency read?
Answer: inactive

Question: For CN(C)CCCCSC(=N)N, which Potency is on record?
Answer: inactive

Question: For Cn1cnc2c(NC3CCCC3)ncnc21, which Potency is on record?
Answer: inactive

Question: With NC(CCC(=O)NCS(=O)(=O)O)C(=O)O (configuration not stated) as the compound, how does the Potency read?
Answer: inactive

Question: With O=C(OCCN1CCCCC1)c1c[nH]c2ccccc12 as the compound, how does the Potency read?
Answer: inactive

Tested on: not listed separately
Experiment: Quantitative high throughput screen for delayed death inhibitors of the malarial parasite plastid, 96 hour incubation (AID 488745); further: nearly all actives have a fitted effect of over 70% in size
Details: Plasmodium falciparum growth; series mostly up to 28.7 µM
Method in brief: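 Luciferase-expressing P. falciparum in erythrocytes (2% hematocrit, 0.1% parasitemia) incubated with compound for 96 h at 37 C, 5% CO2, in RPMI 1640 with 0.5% Albumax. Growth inhibition read as decreased luminescence.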

Question: For CC(N)=NCc1cccc(CN)c1, which Potency is on record?
Answer: inactive

Question: Which Potency does the source give for O=C(O)c1cc(=O)c2ccc(Cl)cc2[nH]1 here?
Answer: inactive

Question: For NCCCCCCNS(=O)(=O)c1cccc2c(Cl)cccc12, which Potency is on record?
Answer: inactive

Question: With CCCn1c(=O)c2[nH]c(-c3ccc(OCC(=O)Nc4ccc(C#N)cc4)cc3)nc2n(CCC)c1=O as the compound, how does the Potency read?
Answer: inactive

Question: Which Potency does the source give for Cn1cnc2c(NC3CCCC3)ncnc21 here?
Answer: inactive

Question: Which Potency does the source give for NC(CCC(=O)NCS(=O)(=O)O)C(=O)O (configuration not stated) here?
Answer: inactive

Question: For O=C(OCCN1CCCCC1)c1c[nH]c2ccccc12, which Potency is on record?
Answer: inactive
